From PubChem
NS1 function inh: inhibitors of influenza NS1 protein function; Potency, µM (titrated, usually from 46.1 µM); hit rate 0.4% among 270,000; AID 2326; calls by dose curve; note: actives are rising curves; nearly all actives have a fitted effect of over 50% in size
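Compounds were scored for reversing the slow growth caused by influenza A NS1 in S. cerevisiae, measured by optical density at 600 nm. Assay medium contained 2% galactose at pH 6.0; NS1-free yeast of the same strain were the positive control.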
Pf growth 96h: inhibits malaria parasite growth, 96 h | P. falciparum luciferase reporter growth, 96 h | AID 504834 | hit rate 6.9% among 320,000 | Potency, µM (titrated, usually from 28.7 µM), most hits filed as inhibitors
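Luminescence readout: decreased luciferase signal marks inhibited growth of reporter-expressing P. falciparum in infected red cells (2% hematocrit, 0.05% parasitemia final), exposed to compound two generations (96 h, 37 C, 5% CO2).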
Pf growth 48h: P. falciparum growth inhibition at 48 hours (one generation); P. falciparum luciferase growth in erythrocytes, 48 h; Potency, µM (doses to about 28.7 µM), hits mostly inhibitors; hit rate 5.9% among 310,000; AID 504832
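In quantitative HTS format, infected erythrocytes bearing luciferase-reporter parasites were treated for a single generation at 37 C. Luminescence after adding detection reagent served as the growth measure.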
Vaccinia Venus: vaccinia inhibition (Venus reporter) | Vaccinia virus Venus reporter expression, fluorescence | Potency, µM (titrated, usually from 36.5 µM), actives largely listed as inhibitors | hit rate 0.46% among 330,000; calls by dose curve; tested in A549 cells; note: nearly all actives have a fitted effect of over 30% in size
Vaccinia mCherry: inhibitors of vaccinia virus infection (mCherry reporter signal). Potency, µM (highest dose often 36.5 µM), actives largely listed as inhibitors. hit rate 0.63% among 310,000. Vaccinia virus mCherry reporter infection, fluorescence. AID 720579; calls by dose curve; tested in A549 cells; note: nearly all actives have a fitted effect of over 35% in size
HCV inhibitor: HCV inhibition; Huh7.5.1 HCVcc-Cre infection, luciferase reporter, 44 h; Potency, µM (doses to about 41.8 µM), usual class: inhibitors; hit rate 3.4% among 340,000; AID 651820
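Luciferase read-out (15 sec integration) after a 15 min room-temperature substrate step quantifies HCVcc-Cre infection. Cells, 1,000 per well, had compound added 4 h post-plating, then virus at ~0.5 moi, and were cultured 44 h.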
Each line names hits and unclear results; the compound was inactive in the other large screens; ! = a repeat was not active. Hits are enriched below; roughly 11% of the tested compounds scored in any of these assays. Unless noted, calls come from the whole dose curve; as a rule, active = well fitted inhibition curve with a large enough effect; inconclusive = small, poorly fitted or top-dose-only effect, or another doubt; inactive = no such curve, though single readings can be large or run the other way.

Cc1cccc(C(=O)OCC(=O)c2ccc3c(c2)OCO3)c1O	none
O=C(NC(=S)Nc1nc(-c2ccccc2)cs1)c1cccnc1	Pf growth 96h 12µM, Vaccinia mCherry inconclusive (no result: NS1 function inh)
COc1ccc(NC(=O)C2CCCN(S(=O)(=O)c3ccc4c(c3)CCCN4C(C)=O)C2)cc1 (stereo not given)	Pf growth 48h 11.7µM, HCV inhibitor inconclusive
Cc1occc1C(=O)N/N=C/c1ccc(OCc2ccccc2)cc1	Pf growth 96h 10µM, Pf growth 48h inconclusive, HCV inhibitor inconclusive (no result: Vaccinia Venus, Vaccinia mCherry)
CC(C)OC(=O)c1ccc(N2CCN(c3ccccc3F)CC2)nc1	Pf growth 96h inconclusive, HCV inhibitor 11µM (no result: Vaccinia Venus, Vaccinia mCherry)
Cc1ccc(/C=C/C(=O)c2ccc(O)cc2)cc1	Vaccinia mCherry 11µM
Cc1c(Cl)cccc1Nc1ccccc1C(=O)O	Pf growth 96h 13µM!, Pf growth 48h inconclusive
O=C(c1cccs1)N(Cc1nc2sc3c(c2c(=O)[nH]1)CCCC3)C1CCCC1	Pf growth 48h inconclusive, Vaccinia mCherry 13µM, HCV inhibitor inconclusive
Cc1cnc(-n2ncc(C(=O)NCC(C)(C)N3CCOCC3)c2C)nc1-c1cccs1	none (no result: NS1 function inh, Pf growth 96h, Pf growth 48h, HCV inhibitor)
O=C(N/N=C/c1ccncc1)c1ccc(COc2cccc3cccnc23)cc1	Pf growth 96h inconclusive, Pf growth 48h 8.28µM (no result: NS1 function inh)
COc1cc2c(cc1O)[C@@H]1Cc3ccc(OC)c(O)c3CN1CC2	Pf growth 96h 6.6µM, Pf growth 48h 12µM, HCV inhibitor 2.5µM (no result: NS1 function inh)
Cc1cccc(OCC(=O)NNC(=O)c2cccs2)c1	none (no result: NS1 function inh)
Cc1nc2c(ccc3nc(NC(=O)Cc4ccccc4)sc32)s1	HCV inhibitor 10µM
CCc1nnc(NC(=O)C2CCN(c3ncnc4sc(C)c(C)c34)CC2)s1	none (no result: NS1 function inh, Vaccinia Venus, Vaccinia mCherry)
CCCNC(=O)C1CN(C(=O)c2nn(Cc3ccccc3)c(=O)c3ccccc23)c2ccccc2O1 (stereo not given)	Pf growth 96h 11.7µM, Pf growth 48h 10.4µM (no result: NS1 function inh)
Cc1ccc(-n2c(C)cc(C(=O)COC(=O)C3=NNC(=O)CC3)c2C)cc1	Pf growth 48h inconclusive (no result: Pf growth 96h, Vaccinia mCherry)
CCOC(=O)c1c(NC(=O)CN2CCN(C(=O)c3ccco3)CC2)sc2c1CCCC2	Pf growth 48h 3.7µM, HCV inhibitor inconclusive (no result: Vaccinia Venus, Vaccinia mCherry)
O=C(Nc1nc(-c2cccc(Br)c2)cs1)Oc1ccccc1	Vaccinia mCherry inconclusive
COc1ccc(OC)c(C(=O)c2ccc(C(=O)Nc3cccc4ccccc34)cc2)c1	Pf growth 48h inconclusive, HCV inhibitor inconclusive
CC1(c2ccccn2)Nc2ccccc2-c2nc3ccccc3n21 (stereo not given)	Pf growth 48h 1.65µM (no result: Vaccinia Venus, Vaccinia mCherry)
Cc1ccc(C(C(=O)NC2CCCCC2)N(Cc2ccco2)C(=O)C2COc3ccccc3O2)o1 (stereo not given)	Pf growth 48h 7.4µM (no result: Pf growth 96h)
CCOC(=O)c1c(NC(=O)c2ccco2)sc2c1CCCC2	HCV inhibitor inconclusive (no result: Pf growth 96h, Vaccinia Venus, Vaccinia mCherry)
COc1ccc(CNC(=O)CSc2nc(-c3ccc(OC)cc3)cc(C(F)(F)F)n2)cc1	none (no result: NS1 function inh, Pf growth 96h, Pf growth 48h, HCV inhibitor)
Cc1cc(C)n2cc(CSc3nnnn3-c3ccccc3)nc2n1	NS1 function inh inconclusive, Pf growth 96h 8.28µM (no result: Vaccinia Venus, Vaccinia mCherry)
CCCCc1nnc(NC(=O)C2CCN(c3ncnc4sc(C)c(C)c34)CC2)s1	Pf growth 96h inconclusive, Pf growth 48h inconclusive (no result: NS1 function inh)
Cc1cc(C)n2nc(-c3ccc(Cl)cc3)nc2n1	none (no result: NS1 function inh, Pf growth 96h, Pf growth 48h, HCV inhibitor)
c1ccc(Cn2nnnc2C(c2cccnc2)N2CCN(c3ccccc3)CC2)cc1 (stereo not given)	Pf growth 48h 13µM (no result: Pf growth 96h)
CCC(=O)Nc1nc(-c2ccc3c(c2)CC(C)N3S(C)(=O)=O)cs1 (stereo not given)	HCV inhibitor inconclusive
Fc1ccccc1NC(=S)N1CCN(Cc2ccccc2)CC1	none
CCOC(=O)c1c(NC(=S)N2CCN(C)CC2)sc2c1CCN(C(=O)OCC)C2	Pf growth 96h 11.7µM, Pf growth 48h 13.1µM, HCV inhibitor 6.31µM
CC(=O)c1ccc(OC(=O)c2c(-c3ccccc3Cl)noc2C)cc1	none (no result: NS1 function inh, Pf growth 96h, Pf growth 48h, HCV inhibitor)
O=C(Nc1ccc(OC(F)(F)F)cc1)c1cc(S(=O)(=O)N2CCCCC2)ccc1N1CCOCC1	none (no result: NS1 function inh, Pf growth 96h, Pf growth 48h, HCV inhibitor)
CN1C(CC(O)c2ccccc2)CCCC1CC(O)c1ccccc1 (stereo not given)	Pf growth 48h inconclusive (no result: NS1 function inh)
COc1cc(NS(=O)(=O)c2ccc(C)cc2C)cc(OC)c1OC	Pf growth 96h 3.3µM, Pf growth 48h 6.6µM, HCV inhibitor inconclusive (no result: Vaccinia Venus, Vaccinia mCherry)
CC1Cc2cc(-c3csc(NC(=O)Cc4cccs4)n3)ccc2N1S(C)(=O)=O (stereo not given)	Pf growth 96h inconclusive, Pf growth 48h 13µM, Vaccinia Venus inconclusive, Vaccinia mCherry inconclusive, HCV inhibitor 6.3µM
CCN(CC)C(=O)Cc1ccccc1	none
CCOC(=O)N(O)c1ccc(C=Cc2ccccc2)cc1	Vaccinia Venus inconclusive, Vaccinia mCherry inconclusive, HCV inhibitor 4µM (no result: NS1 function inh, Pf growth 96h, Pf growth 48h)
Cc1nn(-c2ccccc2)c2nc(N)c(C#N)c(-c3ccc(C(C)(C)C)cc3)c12	Pf growth 96h 4.65µM, Pf growth 48h inconclusive (no result: Vaccinia Venus, Vaccinia mCherry)
COC(=O)c1cc2c(ccn2-c2ccc(F)cc2)n1CC(C)C	Pf growth 96h inconclusive, Pf growth 48h inconclusive, HCV inhibitor 11.2µM (no result: Vaccinia Venus, Vaccinia mCherry)
Cc1csc(NC(=O)CCS(=O)(=O)c2ccc(Br)cc2)n1	Vaccinia Venus inconclusive (no result: Vaccinia mCherry)
Cc1cc(C)n2nc(SC(C)C(=O)N3CCC4(CC3)OCCO4)nc2n1 (stereo not given)	Pf growth 48h 2.6µM (no result: HCV inhibitor)
